Screening data as filed in PubChem BioAssay.
ADAM17 inh: inhibits human ADAM17; P78536; recombinant ADAM17, EDANS/DABCYL FRET peptide cleavage; inhibition, % at 6.95 µM; 370,000 compounds, 0.83% hits; AID 720648;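 active means inhibition above the mean of compounds lying between control limits plus 3 SD, set per campaign, cut at about 8.5% in these data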
proKLK7 act: proKLK7 (human) activation, primary screen; P49862; purified proKLK7, EDANS-DABCYL substrate fluorescence; 100% is mature enzyme control, 0% vehicle; activation, % at 7 µM; 370,000 compounds, 0.9% hits;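 active means activation above the mean of all tested compounds plus 3 SD, computed per campaign excluding outliers beyond control limits, cut at about 13% in these data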
CendR NRP1 mod: NRP-1/CendR interaction modulation; O14786; FAM-RPARPAR peptide binding to NRP-1, fluorescence polarization; inhibition, % at 25 µM; 360,000 compounds, 0.85% hits; AID 602438;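 active means inhibition or corrected inhibition above about 18%, plus a signal ratio from 0.5 to 1.5, limit read from the data, passing the limit was not always enough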
Target sequence (O14786 whole entry, looked up): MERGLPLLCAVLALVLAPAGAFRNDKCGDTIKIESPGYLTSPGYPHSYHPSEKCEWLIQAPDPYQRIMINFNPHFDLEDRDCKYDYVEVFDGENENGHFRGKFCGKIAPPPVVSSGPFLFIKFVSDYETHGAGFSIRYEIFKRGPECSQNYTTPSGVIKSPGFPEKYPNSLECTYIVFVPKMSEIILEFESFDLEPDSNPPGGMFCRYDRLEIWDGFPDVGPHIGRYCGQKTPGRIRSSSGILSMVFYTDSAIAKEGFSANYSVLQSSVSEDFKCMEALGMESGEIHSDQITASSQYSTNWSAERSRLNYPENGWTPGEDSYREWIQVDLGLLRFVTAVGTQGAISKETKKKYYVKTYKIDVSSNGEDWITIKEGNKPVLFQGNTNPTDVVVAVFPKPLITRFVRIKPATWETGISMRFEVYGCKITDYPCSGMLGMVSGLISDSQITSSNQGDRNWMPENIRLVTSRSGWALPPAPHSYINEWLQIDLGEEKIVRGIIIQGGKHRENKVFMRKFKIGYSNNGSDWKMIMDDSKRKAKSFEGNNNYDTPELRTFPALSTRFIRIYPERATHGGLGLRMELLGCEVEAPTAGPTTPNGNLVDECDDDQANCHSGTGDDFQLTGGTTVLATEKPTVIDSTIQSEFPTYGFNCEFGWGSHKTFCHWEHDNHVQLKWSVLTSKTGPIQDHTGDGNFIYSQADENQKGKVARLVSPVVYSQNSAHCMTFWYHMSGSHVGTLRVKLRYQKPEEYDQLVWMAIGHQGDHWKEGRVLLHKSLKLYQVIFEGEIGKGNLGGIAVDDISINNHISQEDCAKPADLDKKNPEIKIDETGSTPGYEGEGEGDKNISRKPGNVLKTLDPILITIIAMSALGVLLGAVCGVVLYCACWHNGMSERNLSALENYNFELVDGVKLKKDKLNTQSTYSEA
sPLA2-III inh: Inhibits HGIII-sPLA2 liposome hydrolysis, primary screen | Q9NZ20 | QFRET BODIPY PC-A2 liposome hydrolysis, fluorescence | inhibition, % at 12.2 µM | 370,000 compounds, 0.56% hits | AID 743126;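 active means inhibition above mean plus 3 SD of compounds lying within the high and low control bounds, cut at about 19% in these data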
ADAM10 inh: inhibits human ADAM10 | 370,000 compounds, 0.62% hits | recombinant ADAM10, EDANS/DABCYL FRET peptide cleavage, 3 h | inhibition, % at 7 µM | O14672;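 active means inhibition above a per-campaign cutoff equal to the mean of compounds falling between control-based bounds plus 3 SD, cut at about 20% in these data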
Numbers stand for hits; i = inactive; nt = not tested or not shown. Hits are enriched below; roughly 3.4% of the tested compounds scored in any of these assays.

SMILES	ADAM17 inh	proKLK7 act	CendR NRP1 mod	sPLA2-III inh	ADAM10 inh
COC(=O)C(Cc1cnc(Cl)s1)(C(=O)OC)c1ccc([N+](=O)[O-])cc1[N+](=O)[O-]	i	i	i	i	i
O=C(OCc1ccc(CSc2nnc(-c3cccc4ccccc34)o2)cc1)c1ccc(F)cc1	i	nt	nt	i	i
CN(c1ccccc1)c1ccc(/C=C(/CCC(=O)O)c2nc3ccccc3s2)cc1[N+](=O)[O-]	i	i	i	19.9	i
Cc1nc(S/C(=C/c2ccc(-c3ccc(C(=O)O)cc3)o2)C(=O)O)n[nH]1	i	i	i	i	i
O=C(O)CCCN1C(=O)C2C3CCC(O3)C2C1=O (stereo unspecified)	i	i	i	i	i
Cc1ccc(-c2nnc(SCC(=O)N/N=C/c3ccccc3C(=O)O)n2C2CCCCC2)cc1	i	i	i	i	i
CC1CCN(C(=O)c2[nH]cnc2C(=O)NC2CCN(C(=O)OC(C)(C)C)CC2)CC1	i	i	29	i	i
COc1ccc(O)c(/C=N/Nc2nc(Nc3ccccc3)nc(-n3nc(C)cc3C)n2)c1	11	i	i	i	i
Cc1cc(C)c2c(=N)c3ccccc3n(CCCCCCCCn3c4ccccc4c(=N)c4c(C)cc(C)nc43)c2n1	i	36.7	i	i	i
COC(=O)[C@]12C[C@H](CC(=O)N3CCC(c4ccccc4)CC3)C(=O)N(Cc3ccc(Cl)cc3Cl)C1=C[C@H](C1CCCC1)O[C@@H]2C	i	i	nt	i	i
CC(C)C[C@@H](CO)N1Cc2nnn(Cc3ccccc3)c2-c2ccccc2S1(=O)=O	i	i	nt	i	i
CCCn1nnc(NC(=O)c2ccc(OC)cc2)n1	i	i	i	i	i
COC(=O)N[C@H]1CC=C[C@@H]1Cc1cccc(Oc2ccccc2)c1	i	i	nt	i	i
Cc1cc(NC(=O)c2ccc3c(c2)C(=O)N(Cc2ccccc2)C3=O)no1	i	i	i	i	i
Cc1cc(C)n(-c2nnc3n2N=C(c2c[nH]c4ccccc24)CS3)n1	i	i	23.0	i	i
COC(=O)N[C@H](C(=O)N[C@@H](Cc1ccccc1)[C@@H](O)CN(Cc1ccc(-c2ccccn2)cc1)NC(=O)[C@@H](NC(=O)OC)C(C)(C)C)C(C)(C)C	i	i	nt	i	i
CCCc1cc(-n2cnc3ccccc32)n2c(nc3ccccc32)c1C#N	i	i	i	i	i
CC12CNCC(C)(CN(C(c3ccccc3)c3ccccc3)C1)C2	i	i	31	i	i
O=C(NC1CCCCN(Cc2cccc(C(F)(F)F)c2)C1=O)c1cccc([N+](=O)[O-])c1 (stereo unspecified)	i	i	nt	i	i
COC(=O)[C@]12C[C@H](CC(=O)NCc3cccs3)C(=O)N(Cc3ccc(Cl)cc3Cl)C1=C[C@H](C1CCCC1)O[C@@H]2C	i	i	nt	i	i
COc1ccc(/C=C/C(=O)Nc2cccc(F)c2)cc1S(=O)(=O)N1CCOCC1	i	i	23	i	i
CN(Cc1ccccc1)C(=O)OCc1cn(Cc2ccc(C(F)(F)F)cc2)nn1	i	i	nt	i	i
CCCN1Cc2cccc(C(N)=O)c2C1=O	i	i	49	i	i
CCCCNC(=O)C1c2ccccc2OCC(=O)N1Cc1ccc2c(c1)OCO2 (stereo unspecified)	i	i	19	i	i
COC(=O)N1CCCCC1c1cc(C(=O)N2CCOCC2)no1 (stereo unspecified)	i	i	25.7	i	i
SMILES	ADAM17 inh	proKLK7 act	CendR NRP1 mod	sPLA2-III inh	ADAM10 inh
c1ccc2c(c1)CC(N1CCCCC1)c1ccccc1S2 (stereo unspecified)	i	i	41	i	i
C[C@@H]1COc2cc(Br)ccc2S(=O)(=O)N1Cc1cn(Cc2ccccc2)nn1	i	i	nt	i	i
Cn1ccc2cc(S(=O)(=O)N3CCN(S(=O)(=O)c4c(F)cccc4F)CC3)ccc21	i	nt	nt	i	i
N=c1c2c(n(Cc3ccc(F)cc3)c3c1CCC3)CCCC2	i	i	24	i	i
COc1cccc(NC(=O)COC(=O)C2CCN(S(=O)(=O)c3cccs3)CC2)c1	i	i	i	i	i
COC(=O)C1=C(C)N(Cc2ccc(Cl)cc2)C(=S)NC1c1ccccc1 (stereo unspecified)	i	i	nt	i	i
CCOC(=O)C1=C(C)N(CCCC(=O)O)C(=O)NC1c1ccccc1 (stereo unspecified)	i	i	30	i	i
CCOC(=O)N1CCN(C(=O)c2cc(COc3ccc(OC)cc3Cl)on2)CC1	i	i	25	i	i
Cc1cc(SCC(=O)N/N=C/c2ccc(O)c(O)c2O)c(C)cc1Br	i	i	i	31.6	i
COC(=O)[C@]12C[C@H](CC(=O)NCc3ccc(C)o3)C(=O)N(Cc3ccc(Cl)cc3Cl)C1=C[C@H](C1CCCC1)O[C@@H]2C	i	i	nt	i	i
CCNS(=O)(=O)c1ccc2nc(NC(=O)/C=C/c3cc(OC)c(OC)c(OC)c3)sc2c1	i	i	i	i	i
